Experimental findings from PubChem BioAssay (EPA / NIEHS) are described below.

Common to all, as to conditions: mRNA level, 48 h; actives raise or lower the signal
Read-out in one assay: CYP4A11 (gene 1579)
Briefly: LTEA_HepaRG_CYP4A11: Life Technologies and Expression Analysis (LTEA) Assay for CYP4A11 using HepaRG (AID 2283486). Summed up:
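Readout is CYP4A11 mRNA induction or suppression (qRT-PCR, ACTB/GAPDH/POLR2A normalization) in human HepaRG cells after 48 h chemical treatment, concentrations to 100 uM in 0.5% DMSO, fitted bidirectionally against vehicle.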

Read-out in assay [1]: Cytochrome P450 3A4 (Homo sapiens) (UniProt P08684)
Briefly: LTEA_HepaRG_CYP3A4: Life Technologies and Expression Analysis (LTEA) Assay for CYP3A4 using HepaRG (AID 2283487). The method, boiled down: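 Differentiated HepaRG cells, plated 48 h, then dosed 48 h in serum-free induction medium with 0.5% DMSO, 8 half-log concentrations up to 100 uM, duplicate. CYP3A4 mRNA by qRT-PCR, normalized to ACTB/GAPDH/POLR2A; bidirectional fit versus DMSO.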

Read-out in assay [2]: DNA damage-inducible transcript 3 (DDIT3), DDIT3 (gene 1649)
Briefly: LTEA_HepaRG_DDIT3: Life Technologies and Expression Analysis (LTEA) Assay for DNA damage-inducible transcript 3 (DDIT3) using HepaRG (AID 2283488). Summed up:
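Changes in DDIT3 transcript, in either direction relative to 0.5% DMSO vehicle, were quantified by TaqMan qRT-PCR after 48 h chemical exposure of HepaRG cells at 8 concentrations, maximum 100 uM.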

Read-out in assay [3]: Pro-epidermal growth factor (Homo sapiens) (UniProt P01133)
The experiment in a line: LTEA_HepaRG_EGF: Life Technologies and Expression Analysis (LTEA) Assay for Epidermal growth factor (EGF) using HepaRG (AID 2283489). The method, boiled down: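 EGF expression changes in human HepaRG cells are scored by bidirectional fitting relative to 0.5% DMSO controls. Chemicals are tested at eight half-log concentrations up to 100 uM for 48 h in serum-free induction medium.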

Read-out in assay [4]: Early growth response protein 1 (EGR1) transcription factor, EGR1 (gene 1958)
The experiment in a line: LTEA_HepaRG_EGR1: Life Technologies and Expression Analysis (LTEA) Assay for Early growth response protein 1 (EGR1) transcription factor using HepaRG (AID 2283490). Summed up:
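Differentiated HepaRG cells in serum-free induction medium exposed 48 hours, duplicate, to 8 half-log concentrations up to 100 uM in 0.5% DMSO. EGR1 mRNA measured by TaqMan qRT-PCR, normalized to ACTB, GAPDH, POLR2A; bidirectional fit versus DMSO.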

Read-out in assay [5]: Ezrin (EZR), EZR (gene 7430)
Briefly: LTEA_HepaRG_EZR: Life Technologies and Expression Analysis (LTEA) Assay for Ezrin (EZR) using HepaRG (AID 2283491). The method, boiled down: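 EZR transcript levels came from Fluidigm qRT-PCR and were normalized to three housekeeping genes after 48 h chemical exposure of HepaRG cells. Dosing used an 8-point half-log series with a 100 uM top concentration in 0.5% DMSO, tested in duplicate; both directions were fitted versus vehicle.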

Read-out in assay [6]: Cytochrome P450 3A7 (Homo sapiens) (UniProt P24462)
The experiment in a line: LTEA_HepaRG_CYP3A7: Life Technologies and Expression Analysis (LTEA) Assay for CYP3A7 using HepaRG (AID 2283492). Summed up:
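Cells were thawed, plated, cultured 48 h, then treated for a further 48 h with chemicals (eight-point half-log series from 100 uM, 0.5% DMSO). RNA was isolated and CYP3A7 expression quantified by qRT-PCR normalised to ACTB, GAPDH and POLR2A.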

Read-out in the next assay: CYP3A5 (gene 1577)
The experiment in a line: LTEA_HepaRG_CYP3A5: Life Technologies and Expression Analysis (LTEA) Assay for CYP3A5 using HepaRG (AID 2283493). Summed up: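 mRNA induction or loss of CYP3A5 assessed in HepaRG after 48 h dosing, 100 uM top concentration, duplicate wells; TaqMan qRT-PCR with ACTB, GAPDH, POLR2A normalization; 0.5% DMSO as negative control.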

Read-out in assay [7]: Fatty Acid-Binding Protein 1 (FABP1), FABP1 (gene 2168)
The experiment in a line: LTEA_HepaRG_FABP1: Life Technologies and Expression Analysis (LTEA) Assay for Fatty Acid-Binding Protein 1 (FABP1) using HepaRG (AID 2283494). Summed up:
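Differentiated human HepaRG cells exposed 48 h in serum-free induction medium to eight half-log concentrations up to 100 uM (0.5% DMSO), duplicate. FABP1 mRNA by qRT-PCR, normalised to ACTB, GAPDH, POLR2A; bidirectional fitting against DMSO.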

Read-out in assay [8]: Cytochrome P450 4A22 (Homo sapiens) (UniProt Q5TCH4)
Briefly: LTEA_HepaRG_CYP4A22: Life Technologies and Expression Analysis (LTEA) Assay for Cytochrome P450 4A22 (CYP4A22) using HepaRG (AID 2283495). Summed up: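 Cryopreserved HepaRG cells, plated and cultured 48 h, then switched to serum-free induction medium and treated 48 h (duplicates, up to 100 uM, half-log steps, 0.5% DMSO). Expression change of CYP4A22 was fitted bidirectionally against vehicle.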

SMILES strings stand for the structures. Active and inactive are the calls of the source. How the source made its calls: active means hit-call score of the fitted dose curve at least 0.9, where 1 is the maximum; inactive means score below 0.9.

Chain of Cytochrome P450 3A7 (Homo sapiens) (P24462 whole entry, looked up): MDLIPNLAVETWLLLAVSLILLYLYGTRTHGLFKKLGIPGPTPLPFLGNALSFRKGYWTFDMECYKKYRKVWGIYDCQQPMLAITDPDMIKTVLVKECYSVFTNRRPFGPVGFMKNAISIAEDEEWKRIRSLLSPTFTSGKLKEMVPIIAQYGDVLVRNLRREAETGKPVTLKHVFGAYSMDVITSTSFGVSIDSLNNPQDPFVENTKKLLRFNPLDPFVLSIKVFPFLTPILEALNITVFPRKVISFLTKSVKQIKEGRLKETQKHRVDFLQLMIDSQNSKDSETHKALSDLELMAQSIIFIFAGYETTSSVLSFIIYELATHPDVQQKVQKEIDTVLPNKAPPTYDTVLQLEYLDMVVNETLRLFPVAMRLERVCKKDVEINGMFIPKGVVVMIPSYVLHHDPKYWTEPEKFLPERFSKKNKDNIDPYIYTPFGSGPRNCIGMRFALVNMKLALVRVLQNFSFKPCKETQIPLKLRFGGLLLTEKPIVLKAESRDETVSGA
Chain of Cytochrome P450 3A4 (Homo sapiens) (P08684 whole entry, looked up): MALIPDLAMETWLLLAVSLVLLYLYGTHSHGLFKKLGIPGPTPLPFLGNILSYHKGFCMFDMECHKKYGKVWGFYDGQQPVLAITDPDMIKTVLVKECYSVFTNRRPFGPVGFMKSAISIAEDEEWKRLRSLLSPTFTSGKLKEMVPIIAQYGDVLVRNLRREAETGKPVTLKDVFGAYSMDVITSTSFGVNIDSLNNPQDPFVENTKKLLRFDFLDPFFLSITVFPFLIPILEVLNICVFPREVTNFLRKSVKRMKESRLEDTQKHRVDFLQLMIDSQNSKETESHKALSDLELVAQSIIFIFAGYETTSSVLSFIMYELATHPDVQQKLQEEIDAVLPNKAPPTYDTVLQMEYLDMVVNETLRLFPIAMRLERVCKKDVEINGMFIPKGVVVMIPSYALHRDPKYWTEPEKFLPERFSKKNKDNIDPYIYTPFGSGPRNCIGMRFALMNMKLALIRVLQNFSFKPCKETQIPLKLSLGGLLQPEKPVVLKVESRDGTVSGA

As for `O=C(O)c1cccc(C[C@@H]2COc3ccc(OCc4nc5cc(F)ccc5s4)cc3[C@@H]2O)c1`, the AC50 – broadly, the midpoint of the concentration-response curve, whichever way the signal moves – is 85.9 µM (active) in the assay with CYP4A11 (gene 1579); 78.2 µM (active) in assay [1]; 82.2 µM (active) in assay [6]; 79.3 µM (active) in [7]; 90.8 µM (active) in assay [8]. Moreover, the compound was called inactive (in assay [2]; in assay [3]; in assay [4]; in [5]; in the assay with CYP3A5 (gene 1577)).
With `C[C@]12C=CC(=O)C=C1CC[C@H]1[C@@H]3C[C@@H](O)[C@](O)(C(=O)CO)[C@@]3(C)C[C@H](O)[C@@]12F`, the call (with CYP4A11 (gene 1579); in [1]; in assay [2]; in assay [4]; in assay [5]; in assay [6]) was inactive. Further, the compound was called inactive (with CYP3A5 (gene 1577); in assay [7]).
With `CCOC(N)=O`, the outcome (in the assay with CYP4A11 (gene 1579); in assay [1]; in assay [2]; in assay [3]; in assay [4]; in assay [5]) was inactive. Also, the call (in assay [6]; with CYP3A5 (gene 1577); in assay [7]; in [8]) was inactive.
For the compound `COS(C)(=O)=O`, the compound was called inactive (with CYP4A11 (gene 1579); in assay [1]; in assay [3]; in assay [4]; in assay [5]; in assay [6]). Moreover, the compound was classed as inactive (with CYP3A5 (gene 1577); in assay [7]; in [8]).
As for `CCCCCCCC/C=C\CCCCCCCC(=O)OC[C@@H](O)[C@H]1OC[C@H](O)[C@H]1O`, the result (with CYP4A11 (gene 1579); in assay [1]; in assay [2]; in assay [3]; in [4]; in assay [5]) was inactive. Further, the result (in [6]; with CYP3A5 (gene 1577); in [7]; in assay [8]) was inactive.
As for `CCOc1ccc2[nH]cc(C(=O)NCc3ccccc3)c(=O)c2n1`, the AC50 in the assay with CYP4A11 (gene 1579) was 76.5 µM (active); in assay [1], 29.2 µM (active); in [8], 35.4 µM (active). Besides, the compound was classed as inactive (in [3]; in assay [4]; in assay [5]; in assay [6]; with CYP3A5 (gene 1577); in assay [7]).
For the compound `CCCc1ccccc1`, the call (with CYP4A11 (gene 1579); in assay [1]; in assay [2]; in [3]; in [4]; in assay [5]) was inactive. The compound was called inactive (in [6]; with CYP3A5 (gene 1577); in [7]; in assay [8]).
As for `COCc1nnc(-c2ccc[n+]([O-])c2)n1-c1c(Cl)c(Cl)cc2[nH]c(=O)c(=O)[nH]c12`, the call (with CYP4A11 (gene 1579); in assay [1]; in [2]; in assay [3]; in [4]; in assay [5]) was inactive. Moreover, the outcome (in [6]; with CYP3A5 (gene 1577); in assay [7]; in [8]) was inactive.
Turning to `O=C(NO)C1(NS(=O)(=O)c2ccc(Oc3ccc(F)cc3)cc2)CCOCC1`, the AC50 with CYP4A11 (gene 1579) is 71 µM (active); in assay [1] it was 4.48 µM (active); in assay [2], 77.8 µM (active); in assay [7], 50 µM (active); in assay [8] it was 68.9 µM (active). Further, the compound was called inactive (in assay [3]; in [4]; in assay [5]; in [6]; with CYP3A5 (gene 1577)).
On to `CNC(C)=O`, for which the call (with CYP4A11 (gene 1579); in assay [1]; in [2]; in [3]; in assay [4]; in [5]) was inactive. Further, the compound was called inactive (in assay [6]; in the assay with CYP3A5 (gene 1577); in assay [7]; in assay [8]).
Turning to `CC(C)CCCCCCOC(=O)C1CCCCC1C(=O)OCCCCCCC(C)C` (configuration not stated), the result (with CYP4A11 (gene 1579); in [1]; in [3]; in assay [4]; in assay [5]; in assay [6]) was inactive. Also, the result (in the assay with CYP3A5 (gene 1577); in [7]; in assay [8]) was inactive.
`NNC(=O)c1ccncc1`: the compound was classed as inactive (in the assay with CYP4A11 (gene 1579); in [1]; in assay [2]; in [3]; in assay [4]; in assay [5]). Further, the call (in assay [6]; with CYP3A5 (gene 1577); in assay [7]; in [8]) was inactive.
For `CC(=O)c1ccccc1`, the outcome (with CYP4A11 (gene 1579); in [1]; in [3]; in [4]; in [5]; in assay [6]) was inactive. The compound was classed as inactive (with CYP3A5 (gene 1577); in assay [7]; in assay [8]).
Turning to `OCc1ccccc1`, the compound was called inactive (with CYP4A11 (gene 1579); in assay [1]; in [2]; in assay [3]; in [4]; in [5]). Also, the compound was called inactive (in assay [6]; with CYP3A5 (gene 1577); in assay [7]; in assay [8]).
`CCCCCCCCCCCCCCO`: the compound was classed as inactive (in the assay with CYP4A11 (gene 1579); in [1]; in assay [3]; in assay [4]; in assay [5]; in [6]). Besides, the compound was called inactive (with CYP3A5 (gene 1577); in [7]; in assay [8]).
As for `CCN(CC)C(=S)SSC(=S)N(CC)CC`, the compound was called inactive (in the assay with CYP4A11 (gene 1579); in [1]; in assay [2]; in assay [3]; in [4]; in assay [5]). The compound was called inactive (in assay [6]; with CYP3A5 (gene 1577); in assay [8]).
